In the supplement of paper PMC8975748:
Counter-ions that a name gives are not always drawn.

What follows are compounds tested on Saccharomyces cerevisiae BY4741 SeMeCo community (assay: z-score of subpopulation abundance vs DMSO median, subpopulation auxotrophic for M; higher = larger share of this subpopulation than in DMSO controls). Conditions: 10 µM; 24 h; SM minimal medium; subpopulation (auxotrophy): M.
In short: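 A Saccharomyces cerevisiae BY4741 community carried four plasmids, each restoring one auxotrophy and encoding a distinct fluorescent protein. It was pre-grown overnight to OD600 1.0, diluted to 0.3, and 70 µl was added to 384-well plates acoustically predosed with library drugs (10 µM final), then grown 24 h in minimal SM medium. Cells were paraformaldehyde-fixed and imaged by automated confocal microscopy, with single-auxotroph fluorescent strains setting thresholds and autofluorescence correction. Each subpopulation's abundance was scored as a z-score against the vehicle-well median.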

| Compound | z-score of subpopulation abundance |
| --- | --- |
| NC(=O)N1c2ccccc2CC(=O)c2ccccc21 [Oxcarbazepine] | -0.31 |
| CC(=O)OCC1=C(C(=O)O)N2C(=O)[C@@H](NC(=O)CSc3ccncc3)[C@H]2SC1 [Cephapirin Benzathine] | -0.98 |
| COc1ccc(C[C@H](N)C(=O)N[C@H]2[C@@H](O)[C@H](n3cnc4c(N(C)C)ncnc43)O[C@@H]2CO)cc1 [Puromycin 2HCl] | 0.81 |
| OCc1ccccc1O[C@@H]1O[C@H](CO)[C@@H](O)[C@H](O)[C@H]1O [Salicin] | -0.14 |
| O=C(CCCN1CCC(O)(c2ccc(Cl)cc2)CC1)c1ccc(F)cc1 [Haloperidol] | -0.16 |
| COc1cc(O)c(C(=O)Nc2nc(C(=O)NCCN(C(C)C)C(C)C)cs2)cc1OC [Acotiamide] | 0.17 |
| CC(=O)OCC(CCn1cnc2cnc(N)nc21)COC(C)=O [Famciclovir] | -0.23 |
| O=C(c1ccccc1)c1ccc2n1CCC2C(=O)O (stereo not given) [Ketorolac] | 0 |
| CC[C@H]1OC(=O)[C@H](C)[C@@H](O[C@H]2C[C@@](C)(OC)[C@@H](O)[C@H](C)O2)[C@H](C)[C@@H](O[C@@H]2O[C@H](C)C[C@H](N(C)C)[C@H]2O)[C@](C)(O)C[C@@H](C)[C@@H]2N[C@@H](COCCOC)O[C@H]([C@H]2C)[C@]1(C)O [Dirithromycin] | 0.26 |
| C#CCC(Cc1cnc2nc(N)nc(N)c2n1)c1ccc(C(=O)N[C@@H](CCC(=O)O)C(=O)O)cc1 (stereo not given in full) [Pralatrexate] | 2.68 |
| NNc1nncc2ccccc12 [Hydralazine HCl] | -0.11 |
| COc1cccc2c1C(=O)c1c(O)c3c(c(O)c1C2=O)CC(O)(C(=O)CO)CC3OC1CC(N)C(O)C(C)O1 (stereo not given) [Doxorubicin (Adriamycin) HCl] | -6.37 |
| CCN1CCCC1CNC(=O)c1cc(S(N)(=O)=O)ccc1OC (stereo not given) [Sulpiride] | 0.12 |
| CCCCC(F)(F)[C@@]1(O)CC[C@H]2[C@@H](CC(=O)[C@@H]2CCCCCCC(=O)O)O1 [Lubiprostone] | -0.11 |
| CCCN[C@H]1CCc2nc(N)sc2C1 [Pramipexole] | -0.13 |
| Cc1c(Nc2ncccc2C(=O)O)cccc1C(F)(F)F [Flunixin Meglumin] | -0.95 |
| COc1ccc2[nH]c([S+]([O-])Cc3ncc(C)c(OC)c3C)nc2c1 (stereo not given) [Omeprazole Sodium] | -0.71 |
| CO[C@H]1C[C@@H]2CC[C@@H](C)[C@@](O)(O2)C(=O)C(=O)N2CCCC[C@H]2C(=O)O[C@H]([C@H](C)C[C@@H]2CC[C@@H](OP(C)(C)=O)[C@H](OC)C2)CC(=O)[C@H](C)/C=C(\C)[C@@H](O)[C@@H](OC)C(=O)[C@H](C)C[C@H](C)/C=C/C=C/C=C/1C [Ridaforolimus (Deforolimus, MK-8669)] | -1.24 |
| C#C[C@]1(OC(C)=O)CC[C@H]2[C@@H]3CCC4=C[C@@H](OC(C)=O)CC[C@@H]4[C@H]3CC[C@@]21C [Ethynodiol diacetate] | -0.73 |
| Cc1ccccc1C(OCCN(C)C)c1ccccc1 (stereo not given) [Orphenadrine Citrate] | -0.02 |

| Compound | z-score of subpopulation abundance |
| --- | --- |
| CCOc1cc(N)c([N+](=O)[O-])cc1C(=O)NC1CCN(CC2CC=CCC2)CC1 (stereo not given) [Cinitapride Hydrogen Tartrate] | 0.87 |
| Cc1onc(-c2ccccc2)c1-c1ccc(S(N)(=O)=O)cc1 [Valdecoxib] | -0.21 |
| COc1ccc(Cc2cnc(N)nc2N)cc1OC [Diaveridine] | 0.6 |
| CC1(C)[C@H](C(=O)O)N2C(=O)C[C@H]2S1(=O)=O [Sulbactam sodium] | 0.51 |
| CCc1cc(C(N)=S)ccn1 [Ethionamide] | 0.23 |
| O=C(O)c1cc(=O)c2c(OCC(O)COc3cccc4oc(C(=O)O)cc(=O)c34)cccc2o1 [Disodium Cromoglycate] | -0.6 |
| Clc1ccc(C(Cn2ccnc2)OCc2c(Cl)cccc2Cl)c(Cl)c1 (stereo not given) [Isoconazole nitrate] | -0.17 |
| CCCCCCCCN=C(N)NC(N)=NCc1ccc(Cl)c(Cl)c1 [Olanexidine Hydrochloride semihydrate] | -3.65 |
| Nc1nc(N)nc(-c2cc(Cl)ccc2Cl)n1 [Irsogladine] | -0.36 |
| NC(=O)c1ncn([C@@H]2O[C@H](CO)[C@@H](O)[C@H]2O)n1 [Ribavirin] | -0.5 |
| CC1(C)S[C@@H]2[C@H](NC(=O)[C@H](N)c3ccccc3)C(=O)N2[C@H]1C(=O)OCOC(=O)[C@@H]1N2C(=O)C[C@H]2S(=O)(=O)C1(C)C [Sultamicillin] | 0.2 |
| CN1C2CCCC1CC(NC(=O)c1nn(C)c3ccccc13)C2 (stereo not given) [Granisetron] | 1.71 |
| CCC[C@@H]1C[C@@H](C(=O)N[C@@H]([C@H]2O[C@H](SC)[C@H](O)[C@@H](O)[C@H]2O)[C@@H](C)O)N(C)C1 [Lincomycin HCl] | 0.32 |
| CCc1c2c(nc3ccc(OC(=O)N4CCC(N5CCCCC5)CC4)cc13)-c1cc3c(c(=O)n1C2)COC(=O)[C@]3(O)CC [Irinotecan HCl Trihydrate] | 1.27 |
| Cc1[nH]c(=O)c(C#N)cc1-c1ccncc1 [Milrinone] | -0.56 |
| C[C@@H](O)[C@H]1C(=O)N2C(C(=O)O)=C(S[C@@H]3CN[C@H](C(=O)Nc4cccc(C(=O)O)c4)C3)[C@H](C)[C@H]12 [Ertapenem sodium] | 0.04 |
| CN(C)CCc1c[nH]c2ccc(C[C@H]3COC(=O)N3)cc12 [Zolmitriptan] | -0.23 |
| Clc1ccc(C(Cn2ccnc2)OCc2ccsc2Cl)c(Cl)c1 (stereo not given) [Tioconazole] | -0.92 |
| CN1CCOC(c2ccccc2)c2ccccc2C1 (stereo not given) [Nefopam HCl] | 0.02 |
| C[C@]1(Cn2ccnn2)[C@H](C(=O)O)N2C(=O)C[C@H]2S1(=O)=O [Tazobactam] | -0.32 |
